Measurements: PubChem BioAssay AID1006 (Sanford-Burnham Center for Chemical Genomics, 2008)
Out of some 200,000 compounds screened, about 3,000 (1.5%) were called active. For the sample, actives were picked, then their nearest neighbours and some compounds at random. Values without a mark were called inactive.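 Rule for the calls: active = inhibition above about 50% when tested at 10 µM (limit read from the data); inactive = the rest.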

Target: Luciferin 4-monooxygenase (Photinus pyralis) (UniProt P08659)
Sequence (P08659 whole entry, looked up): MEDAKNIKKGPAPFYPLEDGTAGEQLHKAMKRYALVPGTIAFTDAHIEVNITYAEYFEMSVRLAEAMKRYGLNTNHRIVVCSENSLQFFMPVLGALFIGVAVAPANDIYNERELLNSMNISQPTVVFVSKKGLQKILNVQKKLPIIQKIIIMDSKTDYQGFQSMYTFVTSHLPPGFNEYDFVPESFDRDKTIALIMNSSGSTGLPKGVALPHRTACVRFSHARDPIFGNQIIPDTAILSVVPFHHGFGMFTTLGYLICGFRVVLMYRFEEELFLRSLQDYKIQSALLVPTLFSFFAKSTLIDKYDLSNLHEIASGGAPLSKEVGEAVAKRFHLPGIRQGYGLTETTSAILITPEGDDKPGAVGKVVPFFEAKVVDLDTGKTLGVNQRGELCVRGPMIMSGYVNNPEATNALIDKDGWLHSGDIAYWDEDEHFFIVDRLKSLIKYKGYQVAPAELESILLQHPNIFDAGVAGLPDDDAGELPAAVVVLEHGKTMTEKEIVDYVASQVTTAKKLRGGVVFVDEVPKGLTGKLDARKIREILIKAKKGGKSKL
Experiment: inhibition of purified FLuc reporter enzyme – biochemical, luminescence, ATPLite, artefact control for luciferase-based inhibitor screens, primary screen (AID 1006)
Settings: ATPLite firefly luciferase biochemical luminescence, 10 min; at 10 µM; hits give high values

| SMILES | inhibition |
| --- | --- |
| N=c1oc2ccccc2cc1C(=O)N/N=C/c1ccccc1 | 56.7% (active) |
| COC(=O)c1ccc(/C=N/OCC(=O)Nc2cc(F)ccc2F)cc1 | 0% |
| COc1ccc2nc(Nc3nc(-c4cc5ccccc5oc4=O)cs3)sc2c1 | 40.7% |
| CC(=O)N1CCN(CC(=O)Nc2ccc(SC(F)F)cc2)CC1 | -4.2% |
| CC(OC(=O)c1ccc2ccccc2n1)C(=O)c1ccccc1 (stereo unspecified) | 81.1% (active) |
| COc1cccc(N(CC(=O)Nc2cccc(N(C)S(C)(=O)=O)c2)S(C)(=O)=O)c1 | -3.8% |
| COc1ccc(C(=O)Nc2nncs2)c(OC)c1 | 40% |
| O=C(CCl)N(Cc1cccc([N+](=O)[O-])c1)c1cccc(Cl)c1 | -6.8% |
| CC(=O)c1c(-c2ccccc2)c2ccccc2[nH]c1=O | -6.4% |
| CCc1cc2c(=O)c(-c3ccon3)c(N)oc2cc1OC | 59.4% (active) |
| COc1ccc(NC(=O)c2ccc(OC)cc2)cc1 | 63.1% (active) |
| CCOC(=O)C1=C(N)N(c2ccc(C)cc2)C2=C(C(=O)CCC2)C1c1cccs1 (stereo unspecified) | -3.4% |
| O=C(c1cn(-c2ccccc2)nc1-c1cc2ccccc2oc1=O)N1CCOCC1 | -8.2% |
| COc1cc(NC(=S)NNC(=O)CC(C)C)c(OC)cc1Cl | -8.4% |
| C/C(N)=C(/C#N)C(=O)COC(=O)c1cc(-c2ccc(C)cc2)nc2ccccc12 | 12.9% |
| CCN(CC)CCNC(=O)c1ccc(NC(=O)c2c(F)cccc2Cl)cc1 | -2% |
| Cc1ccc2nc(-c3ccncc3)cc(C(=O)Nc3ccc(OC(F)F)cc3)c2c1 | -8% |
| O=C(Cc1ccc(Cl)cc1)NCc1nc(-c2ccccc2)no1 | -3.2% |
| COc1cccc(OCC(=O)Nc2ccccc2C(N)=O)c1 | 59.2% (active) |
| CCOC(=O)c1c(C)[nH]c(C2=NNC(=NC(C)COC)SC2)c1C (stereo unspecified) | 56.5% (active) |
| Cc1ccn(-c2cccc(-n3ccc(C)n3)n2)n1 | 61.1% (active) |
| CC(C)c1cc(NCc2ccccn2)n2c(nc3ccccc32)c1C#N | -5.4% |
| O=C(Nc1ccc2c(c1)CCC2)c1ccc(Br)s1 | 57.1% (active) |
| Cc1ccc(NC(=S)N(Cc2ccco2)C(C)c2cccs2)cc1 (stereo unspecified) | 3.7% |
| C=CCN(c1ccc(C(=O)Nc2cc(C)cc(C)c2)cc1)S(C)(=O)=O | -2.7% |
| CSc1ccccc1NC(=O)CN(C)CC(=O)Nc1ccc(Cl)cc1[N+](=O)[O-] | 1.5% |

| SMILES | inhibition |
| --- | --- |
| Cc1nc(-c2ccccc2)sc1C(=O)/C=C/N(C)C | 10.8% |
| Brc1ccc2nc(N3CCCC3)sc2c1 | 35.9% |
| CCO[C@H]1OC(C(=O)O)=C[C@@H](C2CCCCC2)[C@@H]1CCCO | -12% |
| CC(C)CC(=O)NC(=S)NCc1ccccc1 | -3.5% |
| Cn1cc(CN2CCCCC2c2ccccn2)c(-c2ccc3c(c2)OCCO3)n1 (stereo unspecified) | -5% |
| CCCN(CC(=O)Nc1ccc(OC)c(OC)c1)CC(=O)Nc1ccc(F)c(F)c1F | 8.5% |
| CCCn1nc(Oc2nc(NC(C)C)nc(N(C)C)n2)ccc1=O | -7.4% |
| CCOc1ccc(S(=O)(=O)N/N=C(\C)c2ccc(Cl)c(Cl)c2Cl)cc1 | 1.5% |
| Cc1ccc(N(C(=O)c2ccc(CN3CCOCC3)o2)C(C(=O)NCCC(C)C)c2cccs2)c(C)c1 (stereo unspecified) | -4.1% |
| COc1cccc(CC2(CO)CCCN(Cc3nc(-c4cccs4)oc3C)C2)c1 (stereo unspecified) | -8.7% |
| O=C(Nc1cccnc1)c1cccc(S(=O)(=O)N2CCCC2)c1 | -1.1% |
| CC(=O)Nc1cccc(-c2nc3ccccc3s2)c1C | 52% (active) |
| CCCCCC(=O)Nc1ccc2oc(-c3ccncc3)nc2c1 | -5.7% |
| CCOC(=O)CSc1nnc(-c2ccncc2)o1 | 0.6% |
| O=C(CSc1ccc2nnc(-c3ccccc3)n2n1)N1CCCc2ccccc21 | 4.5% |
| Cc1ccc(-n2[nH]c(C)c(/C=N/NC(=O)c3cccc([N+](=O)[O-])c3)c2=O)cc1C | 94.9% (active) |
| O=C(O)c1ccc(N/N=C/c2cn(-c3ccccc3)nc2-c2cccs2)cc1 | 92.2% (active) |
| CC(C)(C)C1C/C(=C/c2ccco2)C(=O)/C(=C/c2ccco2)C1 (stereo unspecified) | -5.4% |
| COc1ccc(NC(=O)CSc2nnc(-c3ccccc3F)n2C2CC2)cc1S(N)(=O)=O | 1.6% |
| COC(=O)c1cccnc1NC(=S)NC(C)C | 9.9% |
| CCc1cccc(C)c1NC(=S)N(CCCN1CCN(C)CC1)Cc1cccs1 | -0.5% |
| CCN(CCCNC(=O)CCn1c(=O)[nH]c2ccsc2c1=O)c1ccccc1 | -2.6% |
| Cc1cccc(NC(=O)CN2C(=O)c3ccccc3C2=O)c1C | -4% |
| COCC1CCCN(Cc2nc(-c3ccc4c(c3)OCO4)no2)C1 (stereo unspecified) | 0.8% |
| NS(=O)(=O)c1ccc(N2C(=O)C3C4CC(C(Br)C4Br)C3C2=O)cc1 (stereo unspecified) | -4.1% |
| CCOc1ccc(-c2nnc(-c3ccco3)o2)cc1 | 79.2% (active) |

| SMILES | inhibition |
| --- | --- |
| COc1cc(SC)ccc1C(=O)Nc1nc(C)cs1 | 97.7% (active) |
| CCCCN(CC)CCCNC(=O)c1ccc(CSc2nc3ccncc3[nH]2)cc1 | 37.9% |
| Fc1cccc(Cc2noc(CN3CCN(c4cnccn4)CC3)n2)c1 | -8.2% |
| Cc1cccc(C(=O)N2CCCN(C(=O)c3cccc(C)c3)CC2)c1 | -3% |
| CC(C)(C)NC(=O)COC(=O)c1cc(Cl)ccc1[N+](=O)[O-] | 1.8% |
| CCCN(CCC)CCCNC(=O)CNC(=O)c1nn(-c2ccc(OC)cc2)c(=O)c2ccccc12 | -0.3% |
| COc1ccc(NC(=O)C2CCCN(S(=O)(=O)c3cccc4cccnc34)C2)cc1 (stereo unspecified) | -0.5% |
| COc1cccc(C(=O)Nc2ccc(N3CCCC3)cc2)c1 | 67.6% (active) |
| O=C(NNc1ncnc2c1cnn2-c1ccccc1)c1ccco1 | 6% |
| O=C(O)/C=C/c1ccc(OCCCF)cc1 | -2.5% |
| Cc1ccc(Cc2nc(-c3cccc(C)c3)no2)cc1 | 2.3% |
| N/C(=N\OC(=O)CCC1CCCCC1)c1ccccn1 | 71.2% (active) |
| CCOc1ccc(C(CC(=O)O)NC(=O)C23CC4CC(CC(C4)C2)C3)cc1OC (stereo unspecified) | -3.9% |
| CN(C)c1ccc(C(CNC(=O)c2ccc(F)cc2)c2c[nH]c3ccccc23)cc1 (stereo unspecified) | -0.6% |
| CC(C)NC(=S)NN=C1CCCCCCCCCCC1 | -6.7% |
| CCNc1nc(-c2cc3ccccc3o2)cs1 | 64.9% (active) |
| Cc1cc(/C=N/NC(=O)c2cccnc2)c(C)n1CC(C)C | 63.5% (active) |
| CC(NC(=O)c1cccc2ccccc12)c1ccc2c(c1)CCCC2 (stereo unspecified) | -6.2% |
| CS(=O)(=O)c1ccc2c(c1)SC1=NC(=O)/C(=C/c3ccco3)C(=N)N12 | 13.2% |
| CCCOC(=O)C1=C(C)NC2=C(C(=O)C(C(=O)OC)C(C)C2)C1c1ccc(N(C)C)cc1 (stereo unspecified) | 0.8% |
| CCn1c(/C=C/c2ccc([N+](=O)[O-])o2)nc2ccccc2c1=O | -6.1% |
| CSCC[C@H](NC(=O)OC(C)(C)C)C(=O)N/N=C/c1cc2ccc(C)cc2nc1Cl | -6.9% |
| O=C(NNc1cc(Cl)ccc1Cl)c1cccnc1Cl | -7.9% |
| Cc1ccc(C)c(NC(=S)NCC(c2cccnc2)N2CCOCC2)c1 (stereo unspecified) | -5.6% |
| COc1ccccc1N1CCN(CC(=O)NCCc2ccc(S(N)(=O)=O)cc2)CC1 | -3% |
| COc1ccc(NC(=O)Nc2cccc3cccnc23)cc1 | 65.4% (active) |

| SMILES | inhibition |
| --- | --- |
| O=C(O)CC/C(=N\NC(=O)c1ccc(F)cc1)c1ccc(Br)cc1 | -2.4% |
| Cc1ccnc2nc(C(=O)Nc3nnc(-c4ccccc4)o3)nn12 | -2.4% |
| Cn1c(-c2ccccc2)c[n+]2c1CCCCC2 | -4.6% |
| C/C(=C\C(=O)c1ccc(Br)cc1)N1CCCCC1 | 3.9% |
| Cc1ccc(SCCC(=O)Nc2cc(C)on2)cc1 | -4.4% |
| Cc1ccc2nc(-c3cccc(Br)c3)cc(C(=O)Nn3cnnc3)c2c1 | 78.1% (active) |
| Cn1c(=O)n(Cc2ccco2)c(=N)c2c3c(sc21)CCCC3 | -0.5% |
| Cc1cccc(NC(=O)NC(=S)NC(=O)c2ccccc2)c1 | 12.7% |
| CC(C)C(NC(=O)C1CCC(C(C)(C)C)CC1)C(=O)NCCCN1CCCCC1 (stereo unspecified) | -3% |
| CC1CC(C)CN(S(=O)(=O)c2ccc(C(=O)NN3CCOCC3)cc2)C1 (stereo unspecified) | 0.2% |
| Cc1ccccc1C1=N/C(=C/c2cccnc2)C(=O)O1 | 34.5% |
| N=c1c2c(-c3ccccc3)c(-c3ccccc3)n(Cc3ccccc3)c2ncn1CCCO | -2.7% |
| O=C(NCCc1ccccn1)c1cc(-c2ccc(Cl)cc2)nc2ccccc12 | 1.6% |
| COc1ccc(-c2noc(-c3ccc(C)cc3)n2)cc1 | 44.5% |
| CN(C)/C=C(/C(=O)c1ccccc1Cl)S(C)(=O)=O | -6% |
| Cc1noc(C)c1/C=N/Nc1ccc2ccccc2n1 | 13.4% |
| Cc1ccc(-n2c(C)cc(/C=C(\C#N)C(=O)NCC3CCCO3)c2C)cc1 (stereo unspecified) | 72.2% (active) |
| COc1ccc(C(=O)OCC(=O)NC(=O)CCSc2ccccc2)cc1 | -0.8% |
| Cc1cc(N/N=C/c2ccccc2F)c2ccccc2n1 | -7.5% |
| O=C1OC(c2ccc(Cl)cc2)=N/C1=C\c1cccnc1 | -3.3% |
| COC(=O)C1=C(C)N(C)C(=O)NC1c1ccc([N+](=O)[O-])o1 (stereo unspecified) | -8% |
| Cn1c(=NC(=O)C2CC2)sc2cc(F)cc(F)c21 | 0.6% |
| O=C(COC(=O)C12CC3CC(CC(O)(C3)C1)C2)NC12CC3CC(CC(C3)C1)C2 | -8.6% |
